Assay results: a collection of fitness landscapes (doi:10.1016/j.celrep.2020.107928)
Over roughly 81,000 sequences, “one-hybrid fitness for binding NBS DNA” has its median near -0.1; the highest 2% begin near 0.36. The sample as a whole holds a higher share of the highest values than the screen did.

B1: Caulobacter ParB omega fusion; a variant is named by its letters at X, in order, B8GW30 (parent)
chain: MESVVVGEPGMSEGRRGLGRGLSALLGEVDAAPAQAPGEQLGGSREAPIEILQRNPDQPRRTFREEDLEDLSNSIREKGVLQPILVRPSPDTAGEYQIVAGERAWRAAQRAGLKTVPIMVRELDDLAVLEIGIIENVQRADLNVLEEALSYKVLMEKFERTQENIAQTIGKSXSHVANXMRLLXLPDEVQSYLVSGELTAXHARAIAAAADPVALAKQIIEGGLSVRETEALARKAPNLSAGKSKGGRPPRVKDTDTQALESDLSSVLGLDVSIDHRGSTGTLTITYATLEQLDDLCNRLTRGI

Variants of: B1
Experiment: one-hybrid fitness for binding NBS DNA (the Noc-binding site; scaled: cognate 1, non-cognate 0); higher = stronger binding
Details: with NBS DNA site
Outline: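 Fitness is the rescaled log change in variant-to-wild-type read ratio, measured by Illumina sequencing of plasmids before and after bacterial one-hybrid selection. The scale puts cognate at 1 and non-cognate at 0. Selection of Caulobacter ParB libraries, four specificity codons randomised, took place in E. coli USO with a HIS3 reporter, site 19 bp from the promoter, over 48 hours at 37°C on M9-minus-histidine with 0.1 mM IPTG and 5 mM 3-AT.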

Point of comparison: RGRR, “one-hybrid fitness for binding NBS DNA” value 0.336. Against it:
- VMCN — lower, ≤ 0.2
- SSHR — lower, 0.261
- WIIS — lower, ≤ 0.2
- QDAC — lower, ≤ 0.2
- YRCS — lower, ≤ 0.2
- QPDL — lower, ≤ 0.2
- QYVG — lower, ≤ 0.2
- RKCC — lower, ≤ 0.2
- HGRR — lower, ≤ 0.2
- EGQR — lower, ≤ 0.2
- QALA — lower, ≤ 0.2
- QMVA — lower, ≤ 0.2
- QAKA — higher, 0.521
- QHIA — lower, ≤ 0.2
- QCKA — higher, 0.608
- QIKA — higher, 0.351
- QMKA — higher, 0.596
- QHVA — lower, ≤ 0.2
- QMIA — lower, ≤ 0.2
- QPKA — lower, ≤ 0.2
- QHKA — higher, 0.597
- QAVA — lower, ≤ 0.2
- NDTL — lower, ≤ 0.2
- YAKI — lower, ≤ 0.2
- LRRN — lower, ≤ 0.2
- TCKG — lower, ≤ 0.2
- WGAS — lower, ≤ 0.2
- PPRC — lower, ≤ 0.2
- QKPA — lower, ≤ 0.2
- QKVA — lower, ≤ 0.2
- QLKA — higher, 0.466
- QLVA — lower, ≤ 0.2
- QLLA — lower, ≤ 0.2
- QSKA — higher, 0.558
- QWKA — lower, ≤ 0.2
- QKKA — higher, 0.577
- QSVA — lower, ≤ 0.2
- AVKE — lower, ≤ 0.2
- NQRA — lower, ≤ 0.2
- FGAF — lower, ≤ 0.2
- QMVD — lower, ≤ 0.2
- QMKG — the same, 0.336
- QMKR — higher, 1.03
- QMVP — lower, ≤ 0.2
- QMKL — lower, 0.262
- QMVR — higher, 0.424
- TAHS — lower, ≤ 0.2
- IMVC — lower, ≤ 0.2
- HTKM — lower, ≤ 0.2
- KTGG — lower, ≤ 0.2
- ETHC — lower, ≤ 0.2
- RRQR — higher, 0.765
- RRGQ — lower, 0.239
- RRLQ — lower, 0.209
- RRDR — higher, 0.666
- RRQK — lower, 0.261
- RRGF — lower, ≤ 0.2
- RRGR — higher, 0.744
- RRLG — lower, 0.245
- RRQF — lower, 0.221
- RRLR — higher, 0.702
- RPDR — lower, ≤ 0.2
- SFAS — lower, ≤ 0.2
- HDCG — lower, ≤ 0.2
- DQVR — lower, ≤ 0.2
- KNLL — lower, ≤ 0.2
- DPPY — lower, ≤ 0.2
- PPNW — lower, ≤ 0.2
- ARKC — lower, ≤ 0.2
- HVNI — lower, ≤ 0.2
- HCSE — lower, ≤ 0.2
- RRSF — lower, ≤ 0.2
- RRNG — higher, 0.343
- RERR — lower, ≤ 0.2
- RRSM — lower, 0.311
- RCER — lower, 0.245
- RRRR — higher, 0.904
- RRNE — lower, ≤ 0.2
- RPER — lower, ≤ 0.2
- RRNR — higher, 0.813
- RRER — higher, 0.629
- RRSR — higher, 0.756
- PAQI — lower, ≤ 0.2
- TDSA — lower, ≤ 0.2
- YSRC — lower, ≤ 0.2
- RRHF — lower, 0.207
- RRWR — higher, 0.732
- RRYR — higher, 0.728
- RRCF — lower, ≤ 0.2
- RRCR — higher, 0.75
- RRHR — higher, 0.771
- RRCC — lower, 0.325
- RRWK — lower, 0.249
- RRWG — lower, 0.216
- RRHQ — lower, 0.293
- ETHW — lower, ≤ 0.2
- GAPL — lower, ≤ 0.2
- TTDQ — lower, ≤ 0.2
- QPFL — lower, ≤ 0.2
- QGKK — lower, ≤ 0.2
- MPVQ — lower, ≤ 0.2
- KLMT — lower, ≤ 0.2
- PRPV — lower, ≤ 0.2
- TLPW — lower, ≤ 0.2
- PPHD — lower, ≤ 0.2
- RYTW — lower, ≤ 0.2
- QCRL — higher, 0.401
- QTVL — lower, ≤ 0.2
- DCRL — higher, 0.405
- QTKL — higher, 0.395
- DPRL — lower, ≤ 0.2
- QTDL — lower, ≤ 0.2
- QMRL — lower, 0.287
- QTYL — lower, ≤ 0.2
- QTRL — higher, 0.406
- QPRL — lower, ≤ 0.2
- DIRL — lower, ≤ 0.2
- QCKL — lower, 0.307
- DKKC — lower, ≤ 0.2
- LTSP — lower, ≤ 0.2
- DSLM — lower, ≤ 0.2
- GRHR — lower, ≤ 0.2
- VANW — lower, ≤ 0.2
- RFPW — lower, ≤ 0.2
- RCCM — lower, ≤ 0.2
- PGLH — lower, ≤ 0.2
- CHHR — lower, ≤ 0.2
- QRVL — lower, ≤ 0.2
- QRYL — lower, ≤ 0.2
- QRKL — higher, 0.367
- FRYF — lower, ≤ 0.2
- INML — lower, ≤ 0.2
- RHWS — lower, ≤ 0.2
- RHRS — higher, 0.585
- RHNS — higher, 0.505
- RHRD — lower, ≤ 0.2
- RHHS — higher, 0.443
- RHDS — lower, ≤ 0.2
- RHHN — lower, ≤ 0.2
- RHIS — lower, ≤ 0.2
- RHNH — lower, ≤ 0.2
- RHHD — lower, ≤ 0.2
- RHYS — higher, 0.376
- RHRN — lower, ≤ 0.2
- MVLT — lower, ≤ 0.2
- QIMY — lower, ≤ 0.2
- AMWR — lower, ≤ 0.2
- RYEA — lower, ≤ 0.2
- SMFC — lower, ≤ 0.2
- RFVV — lower, ≤ 0.2
- KGDK — lower, ≤ 0.2
- QCFY — lower, 0.213
- QRFY — higher, 0.392
- QSFY — lower, ≤ 0.2
- QSAY — lower, ≤ 0.2
- QCAY — lower, 0.21
- QRAY — higher, 0.516
- PAFP — lower, ≤ 0.2
- VCPS — lower, ≤ 0.2
- MCMN — lower, ≤ 0.2
- DHRV — lower, ≤ 0.2
- QPTV — lower, ≤ 0.2
- QCTM — lower, ≤ 0.2
- QRTV — higher, 0.412
- QRTF — lower, 0.294
- QRTS — higher, 0.685
- QCTV — lower, ≤ 0.2
- QSTQ — lower, ≤ 0.2
- QSTM — lower, ≤ 0.2
- QRTQ — higher, 0.437
- QCTQ — lower, ≤ 0.2
- QRTM — higher, 0.414
- QRTG — higher, 0.356
- ATLR — lower, ≤ 0.2
- IYRI — lower, ≤ 0.2
- AKFY — lower, ≤ 0.2
- IYLA — lower, ≤ 0.2
- KPSG — lower, ≤ 0.2
- GTKT — lower, ≤ 0.2
- SIIE — lower, ≤ 0.2
- QPTC — lower, ≤ 0.2
- QRTK — higher, 0.414
- QCTK — lower, ≤ 0.2
- QPTK — lower, ≤ 0.2
- QPTH — lower, ≤ 0.2
- QRTP — lower, 0.263
- QRTD — lower, 0.259
- QRTC — higher, 0.395
- QCTC — lower, ≤ 0.2
- QCTH — lower, 0.295
- QRTN — higher, 0.429
- QRTH — higher, 0.57
- LCDV — lower, ≤ 0.2
- ANGR — lower, ≤ 0.2
